{"source": "PubChem BioAssay AID602143", "about": "(Vanderbilt Specialized Chemistry Center, 2011)", "note": "A number with no mark means an inactive call. The source made the active and inactive calls. Cut-off read from the data, not from the text of the source: active = remaining activity below about 50%; inactive = the rest.", "data": [{"molecular_target": "Phospholipase D2 (Homo sapiens) (UniProt O14939)", "assay": "PLD2 inhibitors in cells, cell-based, HEK293, single concentration (AID 602143);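 note: tested at 200 nM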", "conditions": "HEK293 cellular PLD2 activity, percent of control; hits give low values", "values": [{"smiles": "C[C@H](CN1CCC2(CC1)CNCc1ccccc12)NC(=O)c1ccc2ccccc2c1", "remaining activity": "110%"}, {"smiles": "COc1ccc(S(=O)(=O)NCCN2CCC(n3c(=O)[nH]c4ccccc43)CC2)cc1OC", "remaining activity": "77.1%"}, {"smiles": "O=C(NCCN1CCC2(CCc3ccccc32)CC1)[C@H]1C[C@@H]1c1ccccc1", "remaining activity": "99.8%"}, {"smiles": "O=C(NCCN1CCC2(C=Cc3ccccc32)CC1)c1cnc2ccccc2c1", "remaining activity": "92.4%"}, {"smiles": "CC(C)[C@@H](CN1CCC(n2c(=O)[nH]c3ccccc32)CC1)NC(=O)c1cc2cc(F)ccc2[nH]1", "remaining activity": "79.5%"}, {"smiles": "CC(C)[C@@H](CN1CCC(n2c(=O)[nH]c3ccccc32)CC1)NC(=O)[C@@H]1C[C@H]1c1ccccc1", "remaining activity": "74%"}, {"smiles": "O=C(NCCN1CCC(n2c(=O)[nH]c3ccccc32)CC1)C1CCc2ccccc2C1", "note": "(configuration not stated)", "remaining activity": "103%"}, {"smiles": "Cc1cc(C)c(S(=O)(=O)NCCN2CCC(n3c(=O)[nH]c4ccccc43)CC2)c(C)c1", "remaining activity": "98.8%"}, {"smiles": "Cc1ccc(C(=O)NCCN2CCN(c3ccccn3)CC2)cc1", "remaining activity": "107%"}, {"smiles": "NC1(CN2CCC(n3c(=O)[nH]c4cc(Cl)ccc43)CC2)CCCC1", "note": "(tested in a mixture with another compound)", "remaining activity": "94.3%"}, {"smiles": "O=C(NCCN1CCC2(CC1)CCN(c1ccccc1)C2=O)c1ccc2ccccc2c1", "remaining activity": "55%"}, {"smiles": "C=CCCCCCCCCC(=O)NCCN1CCC(n2c(=O)[nH]c3ccccc32)CC1", "remaining activity": "65.3%"}, {"smiles": "Cc1ccc(C(=O)NCCN2CCN(c3ncccn3)CC2)cc1", "remaining activity": "85.6%"}, {"smiles": "O=C(NCCN1CCC(n2c(=O)[nH]c3ccccc32)CC1)C1CCCCCC1", "remaining activity": "104%"}, {"smiles": "C[C@H](CN1CCC(n2nnc3ccccc32)CC1)NC(=O)c1ccc2ccccc2c1", "remaining activity": "48.2% (active)"}, {"smiles": "O=C(NCCN1CCN(c2ccncc2)CC1)c1cc2ccccc2s1", "remaining activity": "90.5%"}, {"smiles": "O=C(NCCN1CCN(c2ccncc2)CC1)c1ccc(Cl)cc1", "remaining activity": "116%"}, {"smiles": "O=C(NCCN1CCC(n2c(=O)[nH]c3ccccc32)CC1)c1cscn1", "remaining activity": "57.9%"}, {"smiles": "O=C(N[C@@H](Cc1ccccc1)CN1CCC(n2c(=O)[nH]c3ccccc32)CC1)c1ccc2ccccc2c1", "remaining activity": "96.7%"}, {"smiles": "O=C1c2ccccc2C(=O)N1CCCNc1cccc(F)c1", "remaining activity": "119%"}, {"smiles": "COc1cccc(N2CCN(CCNC(=O)c3ccc(C)cc3)CC2)c1", "remaining activity": "97.6%"}, {"smiles": "CS(=O)(=O)NCCN1CCC(n2c(=O)[nH]c3ccccc32)CC1", "remaining activity": "96.5%"}, {"smiles": "O=C(NCCN1CCC2(CC1)CCN(c1ccccc1)C2=O)c1cnc2ccccc2c1", "remaining activity": "42.3% (active)"}, {"smiles": "O=C(NCCN1CCC(c2nc3ccccc3[nH]2)CC1)c1cnc2ccccc2c1", "remaining activity": "80.6%"}, {"smiles": "O=C(NCCN1CCC2(CC1)CNCc1ccccc12)c1ccc2ccccc2c1", "remaining activity": "103%"}, {"smiles": "O=c1[nH]c2ccccc2n1C1CCN(CCNS(=O)(=O)c2ccc([N+](=O)[O-])cc2)CC1", "remaining activity": "80.3%"}, {"smiles": "O=C(NCCN1CCN(c2ncccn2)CC1)c1ccc(Cl)cc1", "remaining activity": "106%"}]}]}
